Source: PubChem BioAssay
Only some compounds are listed: those with a hit (about 18% of all), similar ones and a draw of the others.
TDP1 cell noCPT: qHTS for Inhibitors of human tyrosyl-DNA phosphodiesterase 1 (TDP1): qHTS in cells in absence of CPT | Potency, µM (doses to about 46.2 µM), for inactives: at the highest dose activity change, negative = growth inhibition, hits mostly inhibitors | AID 686978, 2013 | 420,000 compounds, 15% hits | DT40 Tdp1-/- hTDP1 cells, no CPT, ATP luminescence, 48 h; note: potency is the fitted concentration of half-maximal effect; nearly all actives have a fitted effect of over 55% in size
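Chicken DT40 Tdp1-/- cells stably complemented with human TDP1 were seeded at 400 cells/well with DMSO in place of 20 nM camptothecin. After compound pinning, cells grew at least 48 hr at 37 °C; viability read by CellTiter-Glo luminescence.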
DT40 TDP1 CPT: growth inhibition of DT40 Tdp1-/-;hTDP1 cells with camptothecin (screen for TDP1 inhibitors); 420,000 compounds, 12% hits; chicken DT40 Tdp1-/-;hTDP1 cells + 20 nM CPT, ATP luminescence, 48 h; Potency, µM (series often up to 46.2 µM), without a hit: at the highest dose activity change, negative = growth inhibition, hits mostly inhibitors; note: potency is the fitted concentration of half-maximal effect; nearly all actives have a fitted effect of over 55% in size
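Cell growth measured by CellTiter-Glo luminescence after a minimum 48 h, 37 C compound exposure with 20 nM CPT in Tdp1-knockout DT40 cells stably expressing hTDP1, seeded 400/well; qHTS titration format.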
CtBP-E1A blk: inhibitors of CtBP/E1A interaction. 340,000 compounds, 0.49% hits. activity change, % (no concentration beside the values). AlphaScreen GST-E1A/His-CtBP binding, 1536-well; active compounds read low. AID 651724; in the data active = activity change below about -65%; inconclusive = mostly about -30% to -63%
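Homogeneous bead-based format: GST-tagged E1A captured on glutathione donor beads, His-tagged CtBP on nickel acceptor beads; compounds precede bead addition by 2 h at 37 °C.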
Six1-Eya2 blk: blocks human Six1 binding to Eya2; Q15475+O00167; AlphaScreen GST-Six1/His-Eya2 binding, biochemical; active compounds read low; activity change, % (concentration not given with the values); 360,000 compounds, 0.56% hits; AID 651725; in the data active = activity change below about -65%; inconclusive = mostly about -30% to -63%
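GST-Six1 + His-Eya2 (5X stock: 250/500 nM); Tris pH 8.0, 300 mM NaCl, 0.05% BSA, 0.02% Tween 20; GSH donor/Ni acceptor beads; 1 h 37 °C dark; AlphaScreen readout.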
TDP1 inh: blocks human tyrosyl-DNA phosphodiesterase 1. Q9NUW8. recombinant TDP1, AlphaScreen DNA substrate cleavage. Potency, µM (doses to about 130 µM), for inactives: at the highest dose activity change, negative = inhibition, usual class: inhibitors. 350,000 compounds, 0.28% hits. AID 485290; note: potency is the fitted concentration of half-maximal effect; nearly all actives have a fitted effect of over 40% in size
Target sequence (Q9NUW8 whole entry, looked up): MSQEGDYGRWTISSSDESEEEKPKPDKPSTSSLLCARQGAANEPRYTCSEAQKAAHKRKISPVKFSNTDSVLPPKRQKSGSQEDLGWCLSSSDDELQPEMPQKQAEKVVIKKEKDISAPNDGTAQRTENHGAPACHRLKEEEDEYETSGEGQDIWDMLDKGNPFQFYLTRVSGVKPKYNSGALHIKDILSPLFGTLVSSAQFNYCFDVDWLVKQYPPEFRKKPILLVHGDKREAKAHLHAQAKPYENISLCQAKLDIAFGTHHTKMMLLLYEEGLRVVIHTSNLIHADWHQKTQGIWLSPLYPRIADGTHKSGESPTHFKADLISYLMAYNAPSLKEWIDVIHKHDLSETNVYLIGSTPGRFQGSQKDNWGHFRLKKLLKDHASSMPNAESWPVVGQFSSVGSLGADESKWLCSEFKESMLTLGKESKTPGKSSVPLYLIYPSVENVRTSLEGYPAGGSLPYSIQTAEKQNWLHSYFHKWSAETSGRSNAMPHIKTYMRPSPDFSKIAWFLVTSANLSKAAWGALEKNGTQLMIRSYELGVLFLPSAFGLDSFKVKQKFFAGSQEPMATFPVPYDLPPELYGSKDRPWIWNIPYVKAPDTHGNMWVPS
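Compounds were preincubated with Tdp1 (1 nM final) for 15 min at room temperature before substrate (15 nM final) started a 5 min reaction; beads (10 ug/ml final) were then added for 10 min before AlphaScreen detection.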
IL1B secr inh: blocks inflammasome-driven IL-1 beta release; activity change, % at 57.5 µM; THP-1 LPS/ATP IL-1B secretion, AlphaLISA, 16 h; active compounds read low; AID 743279; 360,000 compounds, 4.7% hits; in the data active = activity change below about -50%; inconclusive = mostly about -30% to -49%
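THP-1 cells pretreated 1 hr with compounds (up to 57.5 uM final), then stimulated with LPS (250 ng/mL final) plus ATP (1.25 mM final); secreted IL-1B measured by AlphaLISA after 16 hr, decreased signal indicating inhibition.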
The depositor's hits bear a star; i = inactive; ? = inconclusive; · = no result shown; [ ] = dose if it differs, or a comment. Unless noted, calls come from the whole dose curve; as a rule, active = well fitted curve in the direction sought with a large enough effect; inconclusive = small, poorly fitted or top-dose-only effect, or another doubt; inactive = no such curve, though single readings can be large; an effect the other way counts as inactive or inconclusive. % is set by controls: 0 for no effect and ±100 for the full control effect.

SMILES | TDP1 cell noCPT | DT40 TDP1 CPT | CtBP-E1A blk | Six1-Eya2 blk | TDP1 inh | IL1B secr inh
COc1ccc(-c2nc3cc(F)ccc3cc2CN(C(=O)c2ccc3c(c2)OCO3)C2CC2)cc1 | -12% | 17% | · | · | · | ·
NC(=O)C1=C[C@@H](c2ccc(Br)cc2)C[C@@H](OCc2ccc(CO)cc2)O1 | ? | ? | 4 | -1 | 4% | 21
CCOC(=O)c1c(-c2ccc(C)cc2)csc1NC(=O)c1cc(=O)c2cc(Cl)ccc2o1 | 4.6µM* | 2% | · | · | 2% | ·
Cc1[nH]c(=O)[nH]c(=O)c1/C=N/NC(=O)[C@@H](N)CC(C)C | -6% | -2% | -23 | -87* | · | -5
CCOc1ccc(S(=O)(=O)Nc2ccc3c(c2)n(C)c(=O)n3C)cc1 | 7.3µM* | ? | 0 | 6 | 1%[0.0935 µM] | 13
O=C(Nc1ccc(N2CCN(C(=O)c3ccc(Cl)cc3)CC2)cc1)c1ccc(Br)o1 | ? | ? | -16 | -10 | 7% | -69*
C/C(=N\NC(=O)OC(C)(C)C)c1ccccc1Br | -17% | -8% | 0 | 30 | 0% | -7
O/N=C(/C[n+]1cccc(Br)c1)c1ccc2ccccc2c1 | 13µM* | ? | · | · | · | ·
Cc1cccc(-c2nc3c(c(SCC(=O)N(C)C)n2)CCCC3)c1 | 16µM* | ? | -1 | -2 | 0% | 0
Cc1ccc(Nc2nc(-c3ccncc3)cs2)cc1 | ? | ? | 1 | 3 | -15% | -4
CCOc1ccccc1N1CCN(C(=O)C2c3ccccc3Oc3ccccc32)CC1 | 23µM* | 23µM* | -6 | -3 | 4% | -9
O=C(N/N=C1\CCc2ccccc21)c1ccccc1O | 23µM* | -24% | -16 | 0 | 8% | i
CC(C)CN(C(=O)COC(=O)c1cc2ccccc2cc1O)c1c(N)n(Cc2ccccc2)c(=O)[nH]c1=O | ? | ? | 0 | -2 | · | -54*
O=C(c1cccc(N2C(=O)C3C4C=CC(C4)C3C2=O)c1)N1CCN(c2ccc(F)cc2)CC1 (configuration not stated) | ? | ? | 1 | -2 | 3% | 9
COc1ccc(C2OCC3(CO2)SC(N)=NC3=O)cc1 (configuration not stated) | -27% | 1% | 12 | 7 | 2% | 11
CCOC(=O)c1nnn(-c2nonc2NC(C)=O)c1C | 6% | 4% | -1 | 14 | 2% | -10
Cc1cccc(NC(=O)c2nc(S(C)(=O)=O)ncc2Cl)c1 | 0.92µM* | 0.65µM* | · | · | 3% | ·
Cc1ccc(CN2CCN(/N=C/C=C/c3ccccc3[N+](=O)[O-])CC2)cc1 | 21µM* | 16µM* | -76* | ? | 12% | -89*
Cc1ccccc1Cc1c(C)nc2c(C(=O)N3CCN(Cc4ccc5c(c4)OCO5)CC3)cnn2c1C | 18µM* | ? | -14 | -9 | · | ?
CSCCC(NC(=O)c1ccccc1Cl)C(=O)N1CCCC(C)C1 (configuration not stated) | -25% | -15% | -18 | 7 | · | -4
COC(=O)c1cn(NC(=O)CC2CCCCC2)c(=O)c2ccccc12 | -9% | -18% | 9 | 9 | 7% | 16
Cc1ccc(/C=C(\C#N)c2nc(-c3ccc(-c4ccccc4)cc3)cs2)cc1 | -24% | -20% | · | · | 0%[12.3 µM] | ·
COCCNC(=O)c1cc2c(s1)-c1ccc(Cl)cc1SC2 | ? | -17% | 6 | 9 | · | -57*
O=C(O)/C=C/c1ccc2c(c1)S(=O)(=O)N(C1CCCC1)[C@H]2CC(=O)O | -3% | -17% | · | · | · | ·
CCOc1cc(N2CCOCC2)c(OCC)cc1NCC(=O)N1CCN(Cc2ccccc2)CC1 | ? | ? | -14 | -17 | 1% | -1
SMILES | TDP1 cell noCPT | DT40 TDP1 CPT | CtBP-E1A blk | Six1-Eya2 blk | TDP1 inh | IL1B secr inh
COc1ccc(CCNC(=O)[C@H](CC(C)C)NC(=O)N2CCn3c2nc2ccccc23)cc1OC | ? | -64% | 0 | 15 | 6% | -66*
CCOC(=O)C[C@@H]1OC2CCCCC2N1S(=O)(=O)c1ccc(C)cc1 (some centres not stated) | ? | 26µM* | 2 | 2 | · | 14
O=C(Nc1ccc(C(=O)N2CCCC2)cc1)c1ccccc1 | ? | ? | 6 | 0 | · | -8
O=C1C=C(c2ccccc2)C[C@H](c2cccs2)[C@H]1n1nnc([N+](=O)[O-])n1 | 5.8µM* | 6.5µM* | -11 | -25 | 6% | -73*
CN(C(=O)COC(=O)c1ccc(Cl)c(S(=O)(=O)N2CCCCC2)c1)C1(C#N)CCCCC1 | ? | -3% | · | 2 | 1% | 11
C=CC(COCc1ccccc1)N(C(=O)OC(C)(C)C)S(=O)(=O)c1ccccc1Br (configuration not stated) | 16µM* | ? | 11 | 32 | -11% | -4
O=C(NCCCN1CCN(c2cccc(Cl)c2)CC1)c1sc2ncccc2c1-n1cccc1 | 23µM* | ? | · | · | 11% | ·
CC1(C(=O)NS(=O)(=O)c2cccc(C#N)c2)CCN1C(=O)C1(c2ccc(Cl)cc2)CCC1 (configuration not stated) | 5% | 8% | -22 | 5 | · | -14
O=C(CN1CCOCC1)N/N=C/c1ccco1 | -6% | -4% | -5 | -5 | -4% | -13
COC(=O)c1scc(C#N)c1N/N=C(\C#N)S(=O)(=O)c1ccc(Cl)cc1 | 4.6µM* | 4.1µM* | -5 | -11 | · | 12
CC(=O)Nc1ccc(Nc2cc(C)c3ccccc3n2)cc1 | ? | ? | · | 17 | · | -92*
CCCCN(C(=O)CCC(=O)Nc1cc(C)on1)C(C(=O)NC1CCCC1)c1ccc(OCC)cc1 (configuration not stated) | 16µM* | ? | 4 | 1 | 6%[0.0935 µM] | -16
Cc1cc(C)cc(C(=O)NN2CCN(C)CC2)c1 | ? | ? | 2 | 5 | 3% | 1
Cc1ccc(-c2noc(CCC(=O)Nc3ccc(C)cn3)n2)cc1 | -28% | -28% | 3 | -1 | 6% | 43
CCCCOc1cccc(C(=O)N(Cc2ccc(C)o2)c2ccccn2)c1 | 9.2µM* | 15µM* | · | · | 5% | ·
